This passage reports outcome results from PubChem BioAssay (EPA / NIEHS).

Molecules are shown by their SMILES. Results filed as inconclusive are left out. The source made the active and inactive calls. How the source made its calls: active means hit-call score of the fitted dose curve at least 0.9, where 1 is the maximum; inconclusive means response in the unintended direction; inactive means score below 0.9.

The nature of this experiment: ATG_GAL4_TRANS: Attagene TRANS-FACTORIAL HepG2 Assay for GAL4 (Internal Marker) (AID 2282976). To be noted: HepG2 Attagene TRANS GAL4 internal marker reporter. The procedure: ATG_TRANS is a cell-based, multiplexed-readout assay that uses HepG2, a human liver cell line, with measurements taken at 24 hours after chemical dosing in a 24-well plate.ATG_GAL4_TRANS is one of 30 assay component(s) measured or calculated from the ATG_TRANS assay. It is designed to make measurements of mRNA induction, a form of inducible reporter, as detected with fluorescence intensity signals by Reverse transcription polymerase chain reaction (RT-PCR) and Capillary electrophoresis technology.Data from the assay component ATG_GAL4_TRANS was analyzed into 1 assay endpoint. This assay endpoint, ATG_GAL4_TRANS, was analyzed in the positive analysis fitting direction relative to DMSO as the negative control and baseline of activity. Using a type of inducible reporter, measures of mRNA for gain-of-signal activity can be used to understand the background control at the transcription factor-level as they relate to the gene . Furthermore, this assay endpoint can be referred to as a secondary readout, because this assay has produced multiple assay endpoints where this one serves a background control function. To generalize the intended target to other relatable targets, this assay endpoint is annotated to the background measurement intended target family, where the subfamily is baseline control.
Human liver HepG2 cells are transiently transfected with multiple reporter transcription units (MRTUs) in 6-well plates using FuGene 6 reagent (Roche; 3 ml FuGene/1 mg DNA). The MRTU constructs are regulated by a cis-regulating element (promoter). […] A major difference between the CIS and TRANS system is that in CIS activities of endogenous TFs are measured, whereas the TRANS assay evaluates changes in activities of exogenous, chimeric NR-Gal4 proteins. […] At the end of 24 hour incubation, total RNA was isolated using TriZol reagent (Invitrogen). The isolated RNA is then reverse-transcribed using oligo(dT) primer and Mo-MLV reverse transcriptase (Invitrogen) with DNAse I (Ambion) treatment for 30 min. The one-tenth of the produced cDNA was amplified by PCR using Taq DNA polymerase (Invitrogen) and two reporter sequence-specific primers. The PCR products were fluorescently labeled by primer extension with 6-arboxyfluorescein (6-FAM) 5'-labeled reporter sequence-specific primer (2 min at 95 C, 20 s at 68 C and 10 min at 72 C) and these products were digested with 5U of HpaI (New England Biolabs) for 2h at 37 C. The fragments were purified using Qiaquick PCR columns (Qiagen), analyzed on an ABI 3130xL genetic analyzer (Applied Biosystems) with peak positions identified by using a set of X-rhodamine (ROX)-labeled MapMarker1000 molecular weight standards (BioVentures). The raw capillary electrophoresis data was processed using Attagraph software (Attagene).
For `c1ccc2c(c1)ccc1ncccc12`, the result was inactive. For `O=CC1CC1` the value was “inactive”; for `CC(C)(C)c1n[nH]c(=O)n(N)c1=O`, “inactive”. Turning to `CCCCCC/C=C/C=O`, the call was inactive. `Cn1c(=O)[nH]c2ncn(C)c2c1=O`: the result was inactive. The same measure for `O=c1c2ccccc2nnn1CCl`: “inactive”; for `CCCCCCCC/C=C\CCCCCCCC(=O)O`: “inactive”; for `N#[N+]c1ccc2c(S(=O)(=O)[O-])cccc2c1O`: “inactive”. Regarding `CCCCCCCCCCc1ccccc1`, the result was inactive. For `C=CC(=O)NC(C)(C)CS(=O)(=O)O` the value was “inactive”; for `CC(=O)OCc1ccco1`, “inactive”; for `CN1C(=O)N(C)C(O)C1O` (stereo not given), “inactive”.

`O=[N+]([O-])C1(Br)COCOC1`: the result was inactive. For `CC1(C)[C@H]2CC[C@]1(C)C(=O)C2` the value was “inactive”; for `CC1=CC[C@H]2C[C@@H]1C2(C)C`, “inactive”. As for `N[C@H]1C(O)O[C@H](CO)[C@H](O)[C@@H]1O` (stereo not given in full), the compound was classed as inactive. For `CC(=O)CC(N)=O` the value was “inactive”. The same measure for `O=Cc1ccc(CO)o1`: “inactive”; for `CC(C)COC(=O)C=Cc1ccccc1`: “inactive”; for `NC(=O)c1ccccc1O`: “inactive”. The same measure for `C=C[Si](C)(C)O[Si](C)(C)C=C`: “inactive”. In the case of `CC=CC(F)(F)C(F)(F)C(F)(F)F`, the call was inactive. The same measure for `CNC(=S)NN`: “inactive”. The same measure for `CC(CC=O)CCCC(C)(C)O` (stereo not given): “inactive”; for `CC(C)=CCC[C@H](C)CCO`: “inactive”. Regarding `CC1=NC(C)OC1C` (stereo not given), the outcome was inactive. As for `CC1OC1C1CCC2(C)OC2C1` (stereo not given), the outcome was inactive. The same measure for `O=c1n(CCO)c(=O)n(CCO)c(=O)n1CCO`: “inactive”; for `C[C@]12C=CC(=O)C=C1CC[C@@H]1[C@@H]2[C@@H](O)C[C@@]2(C)[C@H]1CC[C@]2(O)C(=O)CO`: “inactive”.

For the compound `CCCCCCCCCCCSCC(=O)O`, the compound was called inactive. Take `C1=CCCC1`: the compound was called inactive. For `CC(=O)NS(=O)(=O)c1ccc(N)cc1` the value was “inactive”; for `CCC(C)(C)C1CCCCC1OC(C)=O` (stereo not given), “inactive”; for `OC1CCCC1`, “inactive”. In the case of `CCN(Cc1cccc(S(=O)(=O)O)c1)c1ccc(C(=C2C=CC(=[N+](CC)Cc3cccc(S(=O)(=O)[O-])c3)C=C2)c2ccccc2)cc1`, the call was inactive. For `c1cc(C(c2ccc(OCC3CO3)cc2)C(c2ccc(OCC3CO3)cc2)c2ccc(OCC3CO3)cc2)ccc1OCC1CO1` (stereo not given) the value was “inactive”; for `O=C1OC(=O)c2cc(Oc3ccc4c(c3)C(=O)OC4=O)ccc21`, “inactive”; for `O=C(/C=C/C=C/c1ccc2c(c1)OCO2)N1CCCCC1`, “inactive”. `CC(C)(C)c1ccc(N)cc1`: the compound was classed as inactive. The same measure for `CC1=NN(c2cc(S(=O)(=O)O)ccc2Cl)C(=O)C1N=Nc1ccccc1` (stereo not given): “inactive”.
